Our source for the AC50 and outcome values is PubChem BioAssay (EPA / NIEHS).

Read-out in assay [1]: Macrophage colony-stimulating factor (MCSF), CSF1 (gene 1435)
The assay is described as follows: BSK_hDFCGF_MCSF: BioMAP Diversity Plus: hDFCGF Assay for Macrophage colony-stimulating factor (MCSF) Biomarker Activity (AID 2283060). The following applies: primary human foreskin fibroblasts; actives raise or lower the signal. A digest of the protocol:
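ELISA read-out of M-CSF in human dermal foreskin fibroblast cultures, 24 h after chemical dosing; gain or loss of signal fitted bidirectionally relative to DMSO baseline.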

Assay [2] in a line: BSK_hDFCGF_SRB: Viability Assessment in the BioMAP Diversity Plus: hDFCGF Assay (AID 2283061).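 Also: cells exposed to compound for 24 h before the read.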 The settings on record: primary human foreskin fibroblasts. A digest of the protocol:
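Primary human foreskin fibroblasts; 24 h post-dose; fixed 10% TCA, stained 0.1% SRB, A560 read; total protein as overt cytotoxicity measure; curves fit bidirectionally vs DMSO control.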

Read-out in assay [3]: TIMP metallopeptidase inhibitor 1 (TIMP1), TIMP1 (gene 7076)
The assay is described as follows: BSK_hDFCGF_TIMP1: BioMAP Diversity Plus: hDFCGF Assay for TIMP metallopeptidase inhibitor 1 (TIMP1) Biomarker Activity (AID 2283062). The settings on record: primary human foreskin fibroblasts; actives raise or lower the signal. Summed up: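 ELISA readout of TIMP-1 from human dermal foreskin fibroblast cultures 24 h post-dosing. Curves were fitted in both directions against DMSO baseline, with SRB total-protein staining in parallel cultures as a cytotoxicity check.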

Read-out in assay [4]: Monokine induced gamma interferon (MIG), CXCL9 (gene 4283)
The assay is described as follows: BSK_hDFCGF_MIG: BioMAP Diversity Plus: hDFCGF Assay for Monokine induced gamma interferon (MIG) Biomarker Activity (AID 2283063). The settings on record: primary human foreskin fibroblasts; actives raise or lower the signal. A digest of the protocol:
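Fibroblasts (human foreskin, primary) dosed, 24 h, MIG by ELISA; fit bidirectional vs DMSO.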

Read-out in assay [5]: Matrix Metallopeptidase 1 (MMP1), MMP1 (gene 4312)
The assay is described as follows: BSK_hDFCGF_MMP1: BioMAP Diversity Plus: hDFCGF Assay for Matrix Metallopeptidase 1 (MMP1) Biomarker Activity (AID 2283064). The following applies: primary human foreskin fibroblasts; actives raise or lower the signal. Summed up: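 Primary human foreskin fibroblasts exposed to chemicals for 24 h; MMP1 measured by ELISA. Cytotoxicity tracked by SRB staining in parallel cultures; bidirectional fit relative to DMSO.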

Read-out in assay [6]: Vascular cell adhesion molecule 1 (VCAM1), VCAM1 (gene 7412)
The assay is described as follows: BSK_hDFCGF_VCAM1: BioMAP Diversity Plus: hDFCGF Assay for Vascular cell adhesion molecule 1 (VCAM1) Biomarker Activity (AID 2283065).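 As to AC50: VCAM-1 protein level quantified by ELISA after 24 h chemical exposure.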 The settings on record: primary human foreskin fibroblasts; actives raise or lower the signal. Summed up:
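ELISA read-out of VCAM-1 on human skin fibroblasts, 24 h post-dose; gain or loss of signal fitted bidirectionally against DMSO baseline.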

Read-out in assay [7]: Plasminogen activator inhibitor-1 (PAI1), SERPINE1 (gene 5054)
The assay is described as follows: BSK_hDFCGF_PAI1: BioMAP Diversity Plus: hDFCGF Assay for Plasminogen activator inhibitor-1 (PAI1) Biomarker Activity (AID 2283066). The following applies: primary human foreskin fibroblasts; actives raise or lower the signal. Summed up: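 Primary dermal fibroblasts (human foreskin), hDFCGF system; compound 24 h; PAI-1 by ELISA; bidirectional fit vs DMSO control.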

Read-out in assay [8]: Intercellular Adhesion Molecule 1 (ICAM1), ICAM1 (gene 3383)
The assay is described as follows: BSK_KF3CT_ICAM1: BioMAP Diversity Plus: KF3CT Assay for Intercellular Adhesion Molecule 1 (ICAM1) Biomarker Activity (AID 2283067). The following applies: primary human keratinocytes with fibroblasts; actives raise or lower the signal. A digest of the protocol:
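ELISA readout of ICAM-1; KF3CT human skin co-culture (keratinocytes + foreskin fibroblasts), 24 h post-dose; gain/loss fit vs DMSO baseline.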

Read-out in assay [9]: Interferon-gamma inducible Protein 10 (IP10), CXCL10 (gene 3627)
The assay is described as follows: BSK_KF3CT_IP10: BioMAP Diversity Plus: KF3CT Assay for Interferon-gamma inducible Protein 10 (IP10) Biomarker Activity (AID 2283068). The following applies: primary human keratinocytes with fibroblasts; actives raise or lower the signal. A digest of the protocol: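 KF3CT co-culture (keratinocytes + foreskin fibroblasts), 24 h compound, IP-10 by ELISA; bidirectional fit vs DMSO baseline.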

The nature of assay [10]: BSK_KF3CT_SRB: Viability Assessment in the BioMAP Diversity Plus: KF3CT Assay (AID 2283069).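 Also: total protein by sulforhodamine B staining as a cytotoxicity measure; read 24 h after compound addition.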 The following applies: primary human keratinocytes with fibroblasts. Summed up: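 Human keratinocyte and foreskin fibroblast co-culture exposed to chemical for 24 h. Total protein measured in parallel cultures by 0.1% sulforhodamine B staining after 10% TCA fixation, read at 560 nm; bidirectional fit relative to DMSO.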

“And” between values parts separate entries of the source, which are not always exact repeats. Equal values may be shown once. A structure can be active in one record and inactive in another. The source made the active and inactive calls. The calls were made as follows: active = hit-call score of the fitted dose curve at least 0.9, where 1 is the maximum; inactive = score below 0.9.

The term AC50 denotes the midpoint of the concentration-response curve, whichever way the signal moves. Turning to `O=C1C=CC(=O)N1c1ccc(Cc2ccc(N3C(=O)C=CC3=O)cc2)cc1`, the AC50 in assay [1] was 2 µM (active); in assay [2], 1.91 µM (active); in assay [3], 2.7 µM (active); in [4] it was 3.48 µM (active); in [5] it was 1.99 µM (active); in [6], 1.5 µM (active). The concentration at half-maximal activity (AC50) was 2.48 µM (active) in [7], 3.64 µM (active) in assay [8], 6.7 µM (active) in assay [9] and 1.97 µM (active) in [10].

Turning to `O=C(Cl)C(F)(F)C(F)(F)C(F)(F)C(F)(F)C(F)(F)C(F)(F)C(F)(F)F`, the outcome in [1], in assay [2], in [3], in assay [4], in assay [5] and in [6] was inactive. For the same compound, the result in assay [7], in assay [8], in assay [9] and in assay [10] was inactive. Moreover, the AC50 in [3] is 26.4 µM (active).

For `Cc1cc(C)c(O)c(C(C)(C)C)c1`, the concentration at half-maximal activity (AC50) in assay [1] was 34.4 µM (active); in assay [2], 35.2 µM (active); in [3], 30.1 µM (active); in assay [4] it was 32.8 µM (active); in assay [5], 34 µM (active); in [6] it was 34.7 µM (active). Further, the half-maximal activity concentration (AC50) in assay [7] is 30.9 µM (active); in [8], 35.1 µM (active); in assay [9], 34.2 µM (active); in assay [10], 33.5 µM (active).

In the case of `Cc1ccc(S(=O)(=O)C(I)I)cc1`, the AC50 in [1] is 2.36 µM (active); in assay [2], 2.63 µM (active); in [3], 1.62 µM (active); in assay [4] it was 2.68 µM (active); in assay [5] it was 2.22 µM (active); in [6], 0.942 µM (active). Besides, the AC50 in assay [7] is 2.41 µM (active); in assay [8], 3.07 µM (active); in assay [9], 7.09 µM (active); in assay [10] it was 5.19 µM (active).

As to `FC(F)(F)C(F)(F)C(F)(F)CC1CO1` (centres undefined), the outcome in assay [1], in [2], in assay [3], in assay [4], in assay [5] and in assay [6] was inactive. For the same compound, the outcome in assay [7], in [8], in assay [9] and in assay [10] was inactive. Further, in assay [4], the AC50 is 6.18 µM (active).

On to `O=C(O)C(F)(F)C(F)(F)C(F)(F)OC(F)(F)F`, for which the result in assay [1], in assay [2], in [3], in assay [4], in [5] and in assay [6] was inactive. The outcome in [7], in assay [8], in [9] and in assay [10] was inactive.

Take `COC(F)(C(F)F)C(F)(F)F` (centres undefined): the result in [1], in [2], in assay [3], in assay [4], in assay [5] and in assay [6] was inactive. The outcome in assay [7], in [8], in assay [9] and in [10] was inactive.

For the compound `O=C(c1ccccc1)c1ccc(O)cc1O`, the outcome in [1], in [2], in [3], in [4], in [5] and in assay [6] was inactive. Further, the outcome in assay [7], in [8], in assay [9] and in assay [10] was inactive.

Turning to `O=C(O)C(F)(F)C(F)(F)C(F)(F)C(F)(F)C(F)(F)C(F)(F)C(F)F`, the outcome in assay [1], in assay [2], in assay [3], in [4], in [5] and in assay [6] was inactive. Besides, the outcome in assay [7], in [8], in assay [9] and in [10] was inactive. In assay [3], the AC50 was 0.223 µM (active).

For `NCC(F)(F)C(F)(F)C(F)(F)C(F)(F)C(F)(F)C(F)(F)F`, the result in assay [1], in assay [2], in assay [3], in assay [4], in assay [5] and in assay [6] was inactive. Moreover, the result in assay [7], in [8], in assay [9] and in assay [10] was inactive.

For the compound `CCOC(C=C(C)CCC=C(C)C)OCC`, the AC50 in assay [1] is 32.8 µM (active); in assay [2] it was 33.2 µM (active); in assay [3] it was 20 µM (active); in assay [4], 27.3 µM (active); in [5], 32.4 µM (active); in assay [6] it was 20 µM (active). The figures for the AC50 in assay [7], in assay [9] and in assay [10] were 20 µM (active), 34.5 µM (active) and 34.8 µM (active), respectively. Moreover, in assay [8], the result was inactive.

Turning to `CCN=C1C=CC(=C(c2ccc(N(CC)CC)cc2)c2ccc(N(CC)CC)cc2)c2ccccc21`, the AC50 in [1] was 1.37 µM (active) and 1.28 µM (active); in [2], 0.331 µM (active); in assay [3], 1.42 µM (active) and 1.3 µM (active); in [4], 1.73 µM (active) and 1.47 µM (active); in assay [5] it was 1.29 µM (active) and 1.26 µM (active); in assay [6] it was 1.42 µM (active) and 854 nM (active). Moreover, the AC50 is 1.31 µM (active) and 1.23 µM (active) in assay [7]; 3.19 µM (active) and 3.16 µM (active) in assay [8]; 2.87 µM (active) and 2.44 µM (active) in assay [9]. Also, the outcome in assay [2] and in assay [10] was inactive.

As for `NC(=O)C(F)(F)C(F)(F)C(F)(F)C(F)F`, the outcome in assay [1], in [2], in assay [3], in assay [4], in assay [5] and in assay [6] was inactive. The result in [7], in [8], in assay [9] and in assay [10] was inactive.

Regarding `Cc1ccc(O)c(-n2nc3ccccc3n2)c1`, the result in assay [1], in assay [2], in assay [3], in assay [4], in assay [5] and in assay [6] was inactive. Further, the result in [7], in [8], in assay [9] and in assay [10] was inactive.

`O=C(F)C1(F)C(F)(F)C(F)(F)C(F)(F)C(F)(F)C1(F)F`: the result in assay [1], in [2], in [3], in assay [4], in assay [5] and in assay [6] was inactive. Besides, the result in assay [7], in assay [8], in assay [9] and in assay [10] was inactive.

Consider `Cc1cnccn1`, for which the result in assay [1], in assay [2], in [3], in assay [4], in assay [5] and in assay [6] was inactive. In addition, the outcome in assay [7], in assay [8], in assay [9] and in [10] was inactive.
